Assay results published in PubChem BioAssay (Tox21).
Several values for one entry are separate records, joined by “and”; a condition that tells them apart may be missing. Equal entries are not always repeated. Results filed as inconclusive are left out. Some structures have more than one record in an assay (separate samples or runs), and their calls can disagree. Activity calls are given as the source filed them. Unless noted, calls follow the shape of the dose curve; as a rule, active = well fitted curve in the direction sought with a large enough effect in the repeat runs; inconclusive = weak or mixed curves; inactive = no such curve, though single readings can be large; an effect the other way counts as inactive or inconclusive.

How the values were obtained:
[1] = qHTS assay to identify small molecule antagonists of the estrogen related receptor (ERR) signaling pathway from Tox21 library - cell viability counter screen (AID 1224834); also: nearly all actives have a fitted effect of over 30% in size
How it was run: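 After 17.5 h of compound exposure at 37 C, ERR cells are incubated with CellTiter-Fluor for 30 min and fluorescence intensity serves as the viability measure.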

[2] = biological target: Luciferin 4-monooxygenase (Photinus pyralis) (UniProt P08659); test: qHTS assay to identify small molecule inhibitors of firefly luciferase (AID 1224835); also: nearly all actives have a fitted effect of over 25% in size; also: potency is read from the fitted curve at half-maximal effect
How it was run: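 Quantitative HTS format; KM concentrations of both substrates. Purified P. pyralis FLuc activity quantified from luminescence images.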

[3] = qHTS assay to identify small molecule antagonists of the constitutive androstane receptor (CAR) signaling pathway - cell viability counter screen (AID 1224837); also: series mostly up to about 92 µM; nearly all actives have a fitted effect of over 45% in size
How it was run: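 Counter screen run in HepG2-CYP2B6-hCAR cells: 4 hr settle, compound titration (15 concentrations) with 50 nM CITCO, 23 hr at 37 C/5% CO2, CellTiter-Fluor fluorescence.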

[4] = qHTS assay to identify small molecule antagonists of the estrogen related receptor signaling pathway with the pleiotropic PPARgamma coactivator (PGC) from Tox21 10K library - cell viability counter screen (AID 1224840; active = well fitted cell-killing curve with a large enough effect in the repeat runs, not every such curve was filed as active; also: nearly all actives have a fitted effect of over 40% in size)
How it was run: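 Following seeding of 2,000 PGC/ERR cells/well and 6 hours' incubation, test compounds were delivered in DMSO. The plates then sat 17.5 hours at 37 C before a fluorogenic live-cell protease reagent (CellTiter-Fluor) was read after 30 min.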

[5] = qHTS assay to identify small molecule antagonists of the estrogen related receptor signaling pathway with the pleiotropic PPARgamma coactivator (PGC) from Tox21 10K library (AID 1224841; call rule not given here; also: actives are mostly falling curves and most rising ones were filed inactive; nearly all actives have a fitted effect of over 50% in size; also: potency is read from the fitted curve at half-maximal effect)
How it was run: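 qHTS antagonist format: PGC/ERR cells, 2k/well, compound in DMSO by pin transfer after 6 h attachment, 18 h treatment at 37 C, One-Glo luminescence read at 30 min.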

[6] = qHTS assay to identify small molecule agonists of the estrogen related receptor signaling pathway with the pleiotropic PPARgamma coactivator (PGC) from Tox21 10K library (AID 1224842); also: nearly all actives have a fitted effect of over 15% in size
How it was run: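 PGC/ERR reporter cells (NTP line) were seeded 2,000 per well, rested 6 h at 37 C/5% CO2, then pin-dosed with compounds in DMSO for 18 h at 37 C; luciferase read by One-Glo luminescence after 30 min at room temperature.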

[7] = biological target: Thyrotropin receptor (Homo sapiens) (UniProt P16473); test: qHTS assay to identify small molecule agonists of the thyroid stimulating hormone receptor (TSHR) signaling pathway (AID 1224843; calls by dose curve; also: nearly all actives have a fitted effect of over 45% in size)
How it was run: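 TSHR-expressing HEK293 cells (800 per well) were exposed to compounds for 30 min at room temperature. cAMP was then detected by HTRF competition with cAMP-d2 and anti-cAMP cryptate, read after 1 h at room temperature. Fifteen concentrations, triplicate.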

[8] = biological target: Nuclear receptor subfamily 1 group I member 3 (Homo sapiens) (UniProt Q14994); test: qHTS assay to identify small molecule agonists of the constitutive androstane receptor (CAR) signaling pathway (AID 1224839); also: nearly all actives have a fitted effect of over 15% in size; also: potency is read from the fitted curve at half-maximal effect
How it was run: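 Double-stable HepG2 cells (hCAR, CYP2B6-2.2kb) seeded 4 h before compound addition. Exposure 24 h with 0.75 uM PK11195 final. Luciferase detected by ONE-Glo.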

[9] = qHTS assay to identify small molecule agonists of the constitutive androstane receptor (CAR) signaling pathway - cell viability counter screen (AID 1224836); also: series mostly up to about 92 µM; nearly all actives have a fitted effect of over 45% in size
How it was run: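 Using CellTiter-Fluor, viability of HepG2 cells harbouring hCAR and CYP2B6-2.2kb was measured following 23 h incubation with a 15-concentration compound series plus PK11195 (0.75 uM final).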

[10] = biological target: Nuclear receptor subfamily 1 group I member 3 (Homo sapiens) (UniProt Q14994); test: qHTS assay to identify small molecule antagonists of the constitutive androstane receptor (CAR) signaling pathway (AID 1224838);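 also: HepG2 cells stably expressing hCAR with CYP2B6 luciferase reporter stimulated by CITCO; nearly all actives have a fitted effect of over 40% in size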
How it was run: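 Cell line: HepG2 double-stable for hCAR and CYP2B6-2.2kb reporter. Agonist: CITCO, 50 nM final. Compounds: 15 concentrations, 24 h, 37 C. Detection: ONE-Glo luminescence.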

Measured: Potency

Thyrotropin receptor (Homo sapiens), sequence (P16473 whole entry, looked up): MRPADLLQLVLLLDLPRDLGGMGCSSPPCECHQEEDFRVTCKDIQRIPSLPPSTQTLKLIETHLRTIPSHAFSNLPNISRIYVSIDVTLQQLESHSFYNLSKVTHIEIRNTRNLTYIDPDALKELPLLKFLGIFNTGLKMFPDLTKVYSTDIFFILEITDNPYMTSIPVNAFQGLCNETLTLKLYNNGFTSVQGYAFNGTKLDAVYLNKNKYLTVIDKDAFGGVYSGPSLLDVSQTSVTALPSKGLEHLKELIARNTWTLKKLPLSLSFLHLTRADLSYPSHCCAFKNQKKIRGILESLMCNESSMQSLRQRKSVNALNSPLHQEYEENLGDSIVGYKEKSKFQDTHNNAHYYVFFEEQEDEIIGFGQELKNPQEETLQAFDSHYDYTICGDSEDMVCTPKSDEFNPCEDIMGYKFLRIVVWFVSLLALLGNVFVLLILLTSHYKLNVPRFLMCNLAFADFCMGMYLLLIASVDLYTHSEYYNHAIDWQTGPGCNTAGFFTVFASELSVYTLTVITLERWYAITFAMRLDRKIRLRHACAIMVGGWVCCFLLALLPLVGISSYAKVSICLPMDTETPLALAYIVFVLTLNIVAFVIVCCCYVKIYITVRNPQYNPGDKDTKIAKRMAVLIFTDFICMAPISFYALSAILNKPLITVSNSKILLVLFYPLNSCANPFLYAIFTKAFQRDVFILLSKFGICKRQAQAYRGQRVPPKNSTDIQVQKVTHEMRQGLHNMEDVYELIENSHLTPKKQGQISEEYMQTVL
Luciferin 4-monooxygenase (Photinus pyralis), sequence (P08659 whole entry, looked up): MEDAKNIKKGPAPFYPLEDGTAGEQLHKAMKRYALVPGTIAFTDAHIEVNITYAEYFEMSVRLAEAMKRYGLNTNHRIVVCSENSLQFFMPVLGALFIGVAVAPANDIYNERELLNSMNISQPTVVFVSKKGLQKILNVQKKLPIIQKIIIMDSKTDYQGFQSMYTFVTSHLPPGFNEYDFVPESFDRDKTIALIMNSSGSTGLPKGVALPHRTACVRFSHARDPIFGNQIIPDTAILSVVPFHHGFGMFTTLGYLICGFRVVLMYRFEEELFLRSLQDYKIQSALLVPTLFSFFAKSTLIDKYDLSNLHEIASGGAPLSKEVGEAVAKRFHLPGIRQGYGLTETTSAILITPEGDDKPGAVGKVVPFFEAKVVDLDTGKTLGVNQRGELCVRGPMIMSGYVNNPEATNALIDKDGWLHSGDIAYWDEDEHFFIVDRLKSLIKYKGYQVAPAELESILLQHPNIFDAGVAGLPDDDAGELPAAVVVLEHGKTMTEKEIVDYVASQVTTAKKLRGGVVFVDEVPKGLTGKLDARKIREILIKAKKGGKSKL
Nuclear receptor subfamily 1 group I member 3 (Homo sapiens), sequence (Q14994 whole entry, looked up): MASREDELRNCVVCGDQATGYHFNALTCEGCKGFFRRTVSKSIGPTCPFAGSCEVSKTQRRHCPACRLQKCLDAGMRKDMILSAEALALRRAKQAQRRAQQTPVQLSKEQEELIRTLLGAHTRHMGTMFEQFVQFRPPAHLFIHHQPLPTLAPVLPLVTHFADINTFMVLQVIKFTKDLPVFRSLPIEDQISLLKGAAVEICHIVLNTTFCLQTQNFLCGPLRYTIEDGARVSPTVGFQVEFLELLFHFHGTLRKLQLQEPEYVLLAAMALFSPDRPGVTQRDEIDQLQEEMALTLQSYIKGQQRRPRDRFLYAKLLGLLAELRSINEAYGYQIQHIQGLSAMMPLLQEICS

CCCCCC(=O)O
54.5 µM (active) and inactive: [5]
not listed: [8] | [9] | [10]
inactive: all other assays above

CC(O)CC(C)(C)O (centres undefined)
inactive: [1] | [2] | [3] | [4]

OCc1cccc(Oc2ccccc2)c1
inactive: [1] | [3] | [8] | [4] | [7]

CCOC(=O)c1ccc(N)cc1
inactive: [9] | [3] | [10] | [8] | [4] | [7]

Cc1ccc(C(C)C)c(O)c1
inactive: [1] | [2] | [3] | [4] | [5] | [6]

O=S(=O)(O)c1ccccc1
inactive: [1] | [3] | [4] | [5] | [6] | [7]

CC(=O)CC(C)(C)O
not listed: [8] | [9] | [10]
inactive: all other assays above

O=C(OCC1CCC2OC2C1)C1CCC2OC2C1 (centres undefined)
inactive: [1] | [2] | [3] | [8] | [4] | [7]

CC1(C)NC(=O)NC1=O
not listed: [9] | [10]
inactive: all other assays above

CC(=O)Oc1ccc(C)cc1
inactive: [1] | [2] | [3] | [4]

CC(C)(C)c1cc(Cc2cc(C(C)(C)C)c(O)c(C(C)(C)C)c2)cc(C(C)(C)C)c1O
inactive: [1] | [2] | [3] | [8] | [4] | [7]

O=C1c2ccccc2CCc2ccccc21
active: [8] 31.3 µM and 26.6 µM
not listed: [9] | [10]
inactive: all other assays above

CCCCOC(=O)c1ccc(N)cc1
inactive: [1] | [3] | [10] | [4] | [7]
active: [8] 23.7 µM
inactive and 34.7 µM (active): [2]

O=[N+]([O-])c1ccc2nc[nH]c2c1
not listed: [5] | [6] | [9]
inactive: all other assays above

C=CCCCCCCCCC(=O)O
inactive: [1] | [2] | [3] | [4] | [7]

CN(C)c1ccc(O)c2c1C[C@H]1C[C@H]3[C@H](N(C)C)C(=O)C(C(N)=O)=C(O)[C@@]3(O)C(=O)C1=C2O
inactive: [2] | [9] | [3] | [8] | [4] | [7]

Clc1ccccn1
inactive: [1] | [2] | [3] | [4] | [7]

O=C(O)/C=C/C(=O)O
inactive: [2] | [9] | [3] | [10] | [7]

COc1ccc(C)cc1N
inactive: [1] | [2] | [3] | [4] | [7]

Nc1nc(N)nc(-c2ccccc2)n1
inactive: [1] | [2] | [3] | [8] | [4] | [7]

COc1ccc([N+](=O)[O-])cc1N
inactive: [1] | [2] | [3] | [8] | [4]

CC(CCl)OP(=O)(OC(C)CCl)OC(C)CCl (centres undefined)
38.6 µM (active) and inactive: [5]
not listed: [8] | [9]
inactive: all other assays above

CCCCC(C=O)CC (centres undefined)
inactive: [1] | [2] | [3] | [8] | [4] | [7]

O=C(O)CCCCCCCCC(=O)O
not listed: [9] | [10]
inactive: all other assays above

CC(C)(C#N)c1cc(Cn2cncn2)cc(C(C)(C)C#N)c1
not listed: [7] | [9] | [10]
inactive: all other assays above

CC(=O)c1ccc(O)cc1
inactive: [1] | [2] | [3] | [8] | [4] | [7]

CCCCCCCCCCN
inactive: [1] | [2] | [3] | [8] | [4] | [7]

NC(=S)NNC(N)=S
inactive: [1] | [2] | [3] | [4] | [7]

CN/C(=C\[N+](=O)[O-])NCCSCc1csc(CN(C)C)n1
not listed: [2] | [5] | [6]
inactive: all other assays above

C=CCc1ccc(OC)c(OC)c1
inactive: [1] | [2] | [3] | [4] | [7]

C=C(C)[C@H]1CC=C(C)C(=O)C1
inactive: [1] | [2] | [3] | [4] | [7]

COc1ccc(CCC(C)=O)cc1
inactive: [1] | [2] | [3] | [4] | [7]

NCCN1CCNCC1
not listed: [5] | [6] | [9]
inactive: all other assays above
